Assay results as given in PubChem BioAssay (EPA / NIEHS).
Records with an inconclusive call do not appear. Calls of active or inactive are those of the source. The calls were made as follows, unless noted: active = hit-call score of the fitted dose curve at least 0.9, where 1 is the maximum; inactive = score below 0.9.

Columns and labels:
[1] = ATG_AP_2_CIS: Attagene CIS-FACTORIAL HepG2 Assay for human Activator Protein 2 (AP-2) (AID 2282932); conditions: HepG2 AP-2 cis-reporter, Attagene transcription factor profiling; actives raise or lower the signal
In short: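 HepG2, transient MRTU transfection, cis-regulated reporters; 24 h compound exposure; RNA isolated, RT-PCR, 6-FAM labelling, HpaI digest, CE fluorescence. DMSO = negative control/baseline, bidirectional fit.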

[2] = target: Hypoxia-inducible factor 1-alpha (Homo sapiens) (UniProt Q16665); assay: ATG_HIF1a_CIS: Attagene CIS-FACTORIAL HepG2 Assay for human Hypoxia Inducible Factor 1 (HIF1A) (AID 2282951); conditions: HepG2 Attagene cis-factorial HIF1a reporter transcription; actives raise or lower the signal
Sequence of Hypoxia-inducible factor 1-alpha (Homo sapiens) (Q16665 whole entry, looked up): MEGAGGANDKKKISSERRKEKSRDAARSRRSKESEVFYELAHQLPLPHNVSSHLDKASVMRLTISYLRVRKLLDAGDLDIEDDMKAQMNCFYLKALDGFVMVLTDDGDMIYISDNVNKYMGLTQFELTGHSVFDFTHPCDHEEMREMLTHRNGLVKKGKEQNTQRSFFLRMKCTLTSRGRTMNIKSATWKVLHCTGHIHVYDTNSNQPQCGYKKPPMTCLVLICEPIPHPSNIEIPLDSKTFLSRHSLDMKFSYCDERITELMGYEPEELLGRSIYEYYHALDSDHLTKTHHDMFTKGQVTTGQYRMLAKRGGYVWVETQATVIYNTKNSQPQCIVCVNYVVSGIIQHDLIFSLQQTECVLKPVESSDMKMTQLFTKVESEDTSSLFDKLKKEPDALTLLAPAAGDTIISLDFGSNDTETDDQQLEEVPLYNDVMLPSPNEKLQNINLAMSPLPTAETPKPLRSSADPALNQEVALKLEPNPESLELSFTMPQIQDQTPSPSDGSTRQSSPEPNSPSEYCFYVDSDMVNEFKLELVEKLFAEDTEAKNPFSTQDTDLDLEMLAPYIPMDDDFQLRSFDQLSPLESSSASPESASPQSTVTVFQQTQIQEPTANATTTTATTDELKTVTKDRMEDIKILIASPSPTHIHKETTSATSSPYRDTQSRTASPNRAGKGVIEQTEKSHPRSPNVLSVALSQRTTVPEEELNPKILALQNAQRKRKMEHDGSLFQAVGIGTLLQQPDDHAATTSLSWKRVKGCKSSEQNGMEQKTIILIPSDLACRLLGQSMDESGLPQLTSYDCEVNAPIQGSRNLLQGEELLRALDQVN
In short: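 Dosed 24 h, transfected HepG2 cells yielded total RNA whose reporter transcripts were RT-PCR-amplified and sized by capillary electrophoresis using fluorescent labelling; DMSO defined baseline, with gain and loss of signal both fitted.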

[3] = ATG_MRE_CIS: Attagene CIS-FACTORIAL HepG2 Assay for human Metal Responsive Element (MRE) (AID 2282954); conditions: HepG2 MRE cis-reporter transcription, Attagene multiplex; actives raise or lower the signal
In short: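 Transient MRTU transfection of HepG2 (FuGene 6); 24 h dosing; total RNA → oligo(dT) RT, PCR, 6-FAM primer extension, HpaI cut, CE. Bidirectional fit vs DMSO.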

[4] = ATG_PBREM_CIS: Attagene CIS-FACTORIAL HepG2 Assay for human Phenobarbital-responsive Enhancer Module (PBREM) (AID 2282955); conditions: HepG2 PBREM cis-reporter, Attagene multiplexed transcription; actives raise or lower the signal
In short: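 Transfected liver-derived HepG2 cells exposed 24 h; PBREM reporter transcript quantified via RT-PCR and capillary electrophoresis, with activity in either direction referenced to DMSO.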

[5] = ATG_M_19_TRANS: Attagene TRANS-FACTORIAL HepG2 Assay for M19 Transcription Factor (Internal Marker) (AID 2282974; active = hit-call score of the fitted dose curve at least 0.9, where 1 is the maximum); conditions: HepG2 Attagene TRANS-FACTORIAL M19 internal marker reporter
In short: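 Using RT-PCR and capillary electrophoresis, reporter mRNA from transiently transfected human HepG2 cells was quantified following 24 h exposure; activity was fitted in the positive direction against DMSO.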

[6] = target: Hepatocyte nuclear factor 4-alpha (Homo sapiens) (UniProt P41235); assay: ATG_HNF4a_TRANS: Attagene TRANS-FACTORIAL HepG2 Assay for human Hepatocyte Nuclear Factor 4 alpha (HNF4a) (AID 2282982; active = hit-call score of the fitted dose curve at least 0.9, where 1 is the maximum); conditions: HepG2 HNF4a transactivation reporter, mRNA readout
Sequence of Hepatocyte nuclear factor 4-alpha (Homo sapiens) (P41235 whole entry, looked up, the tested form may be a part): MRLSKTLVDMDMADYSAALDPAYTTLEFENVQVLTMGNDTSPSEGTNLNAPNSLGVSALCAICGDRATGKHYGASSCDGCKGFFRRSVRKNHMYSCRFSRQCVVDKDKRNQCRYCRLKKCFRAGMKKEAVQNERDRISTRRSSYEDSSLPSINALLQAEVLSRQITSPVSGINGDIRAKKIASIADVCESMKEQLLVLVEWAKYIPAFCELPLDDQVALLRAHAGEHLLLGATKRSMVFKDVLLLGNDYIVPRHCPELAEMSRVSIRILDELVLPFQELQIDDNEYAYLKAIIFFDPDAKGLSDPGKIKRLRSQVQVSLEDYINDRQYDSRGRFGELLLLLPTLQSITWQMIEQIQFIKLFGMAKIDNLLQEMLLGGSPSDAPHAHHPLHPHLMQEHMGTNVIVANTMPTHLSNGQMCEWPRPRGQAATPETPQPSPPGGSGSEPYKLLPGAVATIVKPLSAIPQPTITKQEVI
In short: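 Readout is fluorescent reporter-transcript fragments resolved by capillary electrophoresis after RT-PCR from HepG2 cells dosed for 24 h. Cells carried transfected GAL4-UAS reporter constructs measuring exogenous NR-GAL4 chimera activity; DMSO served as baseline.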

[7] = ATG_M_32_TRANS: Attagene TRANS-FACTORIAL HepG2 Assay for M32 Transcription Factor (Internal Marker) (AID 2282984; active = hit-call score of the fitted dose curve at least 0.9, where 1 is the maximum;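 also: transcript level of a background control reporter unit measured by RT-PCR and capillary electrophoresis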); conditions: HepG2 Attagene TRANS M32 internal marker reporter
In short: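 Measures reporter mRNA induction in human HepG2 liver cells after 24 h chemical treatment. Transcripts from transiently transfected GAL4-UAS reporter units are amplified, fluorescently labelled and sized by capillary electrophoresis; gain of signal relative to DMSO.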

[8] = ATG_NFI_CIS: Attagene CIS-FACTORIAL HepG2 Assay for human Nuclear Factor I (NFI) (AID 2282989); conditions: HepG2 cis-regulatory reporter, NFI response element transcription; actives raise or lower the signal
In short: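 Transient MRTU transfection of HepG2 → 24 h chemical dosing → total RNA, oligo(dT) RT → PCR, 6-FAM primer extension, HpaI cut → capillary electrophoresis. Endpoint fitted bidirectionally relative to DMSO.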

[9] = ATG_NF_kB_CIS: Attagene CIS-FACTORIAL HepG2 Assay for human Nuclear Factor Kappa B (NF-kB) (AID 2282991); conditions: HepG2 Attagene cis-factorial NF-kB reporter mRNA; actives raise or lower the signal
In short: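 Endpoint from a 52-component multiplexed HepG2 reporter panel: cis-regulated transcription units transiently transfected, 24 h dosing, reporter mRNA quantified by RT-PCR and capillary electrophoresis, scored as increase or decrease against DMSO.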

[10] = ATG_NRF2_ARE_CIS: Attagene CIS-FACTORIAL HepG2 Assay for human Nuclear Factor Erythroid 2 Related Factor 2 (NFR2) response to Antioxidant Response Elements (ARE) (AID 2282992); conditions: HepG2 Attagene ARE/NRF2 reporter, transcription factor activity; actives raise or lower the signal;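 as to AC50: reporter mRNA level measured by RT-PCR and capillary electrophoresis fluorescence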
In short: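 HepG2 cells transiently transfected with multiplexed cis-regulated reporter transcription units measure endogenous transcription factor activity. Reporter mRNA at 24 h is quantified by RT-PCR, fluorescent labelling and capillary electrophoresis, with bidirectional fitting relative to DMSO.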

[11] = target: human Thyroid Receptor alpha (THRa1), THRA (gene 7067) (UniProt P10827); assay: ATG_THRa1_TRANS: Attagene TRANS-FACTORIAL HepG2 Assay for human Thyroid Receptor alpha (THRa1) (AID 2283014; active = hit-call score of the fitted dose curve at least 0.9, where 1 is the maximum)
Sequence of human Thyroid Receptor alpha (THRa1), THRA (gene 7067) (P10827 whole entry, looked up, the tested form may be a part): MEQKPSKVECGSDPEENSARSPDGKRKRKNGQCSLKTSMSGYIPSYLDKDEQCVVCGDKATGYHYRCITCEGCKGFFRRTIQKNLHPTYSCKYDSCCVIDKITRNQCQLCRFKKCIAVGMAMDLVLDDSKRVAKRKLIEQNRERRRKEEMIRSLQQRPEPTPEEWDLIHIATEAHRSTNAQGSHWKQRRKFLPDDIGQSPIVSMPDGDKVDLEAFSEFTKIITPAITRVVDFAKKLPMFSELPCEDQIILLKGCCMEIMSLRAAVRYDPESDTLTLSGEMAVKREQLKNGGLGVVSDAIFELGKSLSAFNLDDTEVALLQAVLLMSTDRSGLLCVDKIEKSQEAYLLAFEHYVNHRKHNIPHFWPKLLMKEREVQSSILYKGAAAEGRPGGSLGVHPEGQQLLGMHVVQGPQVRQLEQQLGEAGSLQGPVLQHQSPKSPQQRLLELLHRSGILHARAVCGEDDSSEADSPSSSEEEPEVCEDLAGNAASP
In short: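 Transient HepG2 transfection, NR-Gal4 chimera driving GAL4-UAS reporters; 24 h compound exposure; total RNA, oligo(dT) RT, PCR, fluorescent primer extension, capillary electrophoresis. Upward direction vs DMSO control.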

[12] = ATG_BRE_CIS: Attagene CIS-FACTORIAL HepG2 Assay for human Bone Morphogenetic Protein (BMP) Response Element (BRE) (AID 2282933); conditions: HepG2 BMP response element reporter, Attagene transcription factor profiling; actives raise or lower the signal
In short: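 Transient MRTU transfection of human HepG2 liver cells; 24 h compound treatment; total RNA isolated, reverse-transcribed, PCR-amplified, 6-FAM labelled, HpaI-cut, capillary electrophoresis. DMSO = negative control/baseline, bidirectional fit.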

[13] = target: Retinoic acid receptor alpha (Homo sapiens) (UniProt P10276); assay: ATG_DR5_RAR_CIS: Attagene CIS-FACTORIAL HepG2 Assay for human Retinoic Acid Receptor Alpha (RARE), DR5 submotif (AID 2282934); conditions: HepG2 Attagene cis-factorial RARE DR5 reporter, mRNA; actives raise or lower the signal
Sequence of Retinoic acid receptor alpha (Homo sapiens) (P10276 whole entry, looked up): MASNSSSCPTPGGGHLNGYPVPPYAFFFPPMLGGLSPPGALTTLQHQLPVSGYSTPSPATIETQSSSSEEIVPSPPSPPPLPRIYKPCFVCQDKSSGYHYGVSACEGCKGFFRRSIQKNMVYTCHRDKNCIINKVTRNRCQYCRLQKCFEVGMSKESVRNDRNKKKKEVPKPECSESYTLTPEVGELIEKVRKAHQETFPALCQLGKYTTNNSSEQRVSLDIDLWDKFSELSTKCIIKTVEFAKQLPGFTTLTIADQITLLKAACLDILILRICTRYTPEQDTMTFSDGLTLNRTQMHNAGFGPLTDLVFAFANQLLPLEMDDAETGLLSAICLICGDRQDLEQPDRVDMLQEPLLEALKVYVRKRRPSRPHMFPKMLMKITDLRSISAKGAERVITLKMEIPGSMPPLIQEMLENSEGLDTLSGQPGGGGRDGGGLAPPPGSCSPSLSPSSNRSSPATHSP
In short: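 HepG2, transient cis-reporter transfection, 24 h exposure. mRNA readout: RT-PCR, FAM label, HpaI cut, capillary electrophoresis. DMSO baseline, gain/loss fitting.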

[14] = ATG_RORE_CIS: Attagene CIS-FACTORIAL HepG2 Assay for human RAR-related Orphan Receptor Element (RORE) (AID 2282959); conditions: HepG2 Attagene cis-factorial RORE reporter, mRNA; actives raise or lower the signal
In short: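 Transiently transfected HepG2 reporter cells were treated 24 h. Reporter transcripts were detected by RT-PCR and capillary electrophoresis, with bidirectional fitting against DMSO.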

[15] = ATG_M_06_TRANS: Attagene TRANS-FACTORIAL HepG2 Assay for M06 Transcription Factor (Internal Marker) (AID 2282983; active = hit-call score of the fitted dose curve at least 0.9, where 1 is the maximum;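 also: reporter transcript level by RT-PCR then capillary electrophoresis fluorescence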); conditions: HepG2 Attagene TRANS M06 internal marker reporter
In short: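 After a 24 h chemical treatment of transfected HepG2, RNA underwent DNase I treatment, reverse transcription and reporter-specific PCR; labelled, HpaI-digested products were sized by capillary electrophoresis. Signal increase relative to DMSO defined activity.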

[16] = target: human Peroxisome Proliferator-activated Receptor alpha (PPARa), PPARA (gene 5465) (UniProt Q07869); assay: ATG_PPARa_TRANS: Attagene TRANS-FACTORIAL HepG2 Assay for human Peroxisome Proliferator-activated Receptor alpha (PPARa) (AID 2283001; active = hit-call score of the fitted dose curve at least 0.9, where 1 is the maximum;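 as to AC50: potency for gain of reporter signal over DMSO so agonist or activator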)
Sequence of human Peroxisome Proliferator-activated Receptor alpha (PPARa), PPARA (gene 5465) (Q07869 whole entry, looked up, the tested form may be a part): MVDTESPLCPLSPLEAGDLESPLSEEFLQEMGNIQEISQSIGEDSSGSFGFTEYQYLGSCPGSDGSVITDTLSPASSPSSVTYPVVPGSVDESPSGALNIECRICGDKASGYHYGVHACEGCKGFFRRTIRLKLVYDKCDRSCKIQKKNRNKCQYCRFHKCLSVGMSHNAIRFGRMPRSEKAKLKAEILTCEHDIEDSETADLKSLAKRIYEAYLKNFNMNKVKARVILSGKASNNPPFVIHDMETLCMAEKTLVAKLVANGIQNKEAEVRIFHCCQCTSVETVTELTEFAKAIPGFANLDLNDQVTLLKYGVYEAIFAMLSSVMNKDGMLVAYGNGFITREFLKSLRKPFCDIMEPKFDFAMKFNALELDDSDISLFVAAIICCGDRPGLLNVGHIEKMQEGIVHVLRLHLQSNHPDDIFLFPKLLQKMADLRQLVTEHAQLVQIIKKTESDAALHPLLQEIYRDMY
In short: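 Read-out is fluorescence of reporter cDNA fragments resolved by capillary electrophoresis after RT-PCR. Human HepG2 liver cells carried transfected PPARa-Gal4 chimera and GAL4-UAS reporter units, treated 24 h; activity scored as increase over DMSO.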

[17] = target: human Retinoid X Receptor beta (RXRb), RXRB (gene 6257) (UniProt P28702); assay: ATG_RXRb_TRANS: Attagene TRANS-FACTORIAL HepG2 Assay for human Retinoid X Receptor beta (RXRb) (AID 2283013; active = hit-call score of the fitted dose curve at least 0.9, where 1 is the maximum)
Sequence of human Retinoid X Receptor beta (RXRb), RXRB (gene 6257) (P28702 whole entry, looked up, the tested form may be a part): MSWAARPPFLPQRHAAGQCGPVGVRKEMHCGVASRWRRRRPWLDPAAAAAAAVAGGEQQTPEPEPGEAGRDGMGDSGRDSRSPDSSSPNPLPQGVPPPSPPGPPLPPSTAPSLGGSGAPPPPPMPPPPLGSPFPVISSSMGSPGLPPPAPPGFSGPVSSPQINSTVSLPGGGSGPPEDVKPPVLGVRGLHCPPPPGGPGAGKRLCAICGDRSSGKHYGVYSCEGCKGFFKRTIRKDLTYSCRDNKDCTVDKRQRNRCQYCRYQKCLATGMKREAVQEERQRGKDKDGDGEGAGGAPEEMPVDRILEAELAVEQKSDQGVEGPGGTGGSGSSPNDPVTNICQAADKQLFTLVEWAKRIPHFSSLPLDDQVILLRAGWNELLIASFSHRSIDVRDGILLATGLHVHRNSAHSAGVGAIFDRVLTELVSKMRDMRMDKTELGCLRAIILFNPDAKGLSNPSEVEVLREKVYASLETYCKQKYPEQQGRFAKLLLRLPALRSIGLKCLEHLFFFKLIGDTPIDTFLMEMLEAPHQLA
In short: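 Transfect HepG2 with GAL4-UAS multi-reporter constructs (chimeric NR-Gal4, TRANS format); dose compound 24 h; isolate RNA, RT-PCR, FAM primer extension, HpaI digest; quantify by capillary electrophoresis; positive direction vs DMSO.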

[18] = ATG_EGR_CIS: Attagene CIS-FACTORIAL HepG2 Assay for human Early Growth Response 1 (EGR1) (AID 2282938); conditions: HepG2 Attagene CIS-FACTORIAL EGR reporter mRNA; actives raise or lower the signal
In short: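 Endpoint derived by bidirectional fitting versus DMSO vehicle. Method: cis-promoter reporter units transfected into HepG2, 24 h dosing, RNA isolation, RT-PCR with 6-FAM primer extension and HpaI digestion, then capillary electrophoresis fluorescence detection.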

[19] = target: X-box-binding protein 1 (Homo sapiens) (UniProt P17861); assay: ATG_Xbp1_CIS: Attagene CIS-FACTORIAL HepG2 Assay for human X-box Binding Protein 1 (XBP1) (AID 2282972); conditions: HepG2 XBP1 cis-element reporter, Attagene multiplex; actives raise or lower the signal
Sequence of X-box-binding protein 1 (Homo sapiens) (P17861 whole entry, looked up): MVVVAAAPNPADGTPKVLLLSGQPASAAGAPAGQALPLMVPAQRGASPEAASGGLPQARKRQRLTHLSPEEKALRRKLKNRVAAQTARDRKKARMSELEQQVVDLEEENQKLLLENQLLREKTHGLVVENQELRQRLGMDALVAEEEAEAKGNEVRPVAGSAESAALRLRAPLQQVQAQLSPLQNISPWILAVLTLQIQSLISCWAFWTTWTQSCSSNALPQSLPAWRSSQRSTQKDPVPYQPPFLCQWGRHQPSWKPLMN
In short: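 HepG2 cells transiently transfected with cis-regulated multiple reporter transcription units; endogenous transcription factor activity measured 24 hours after chemical dosing. Reporter mRNA quantified by RT-PCR, 6-FAM primer extension, HpaI digestion and capillary electrophoresis; bidirectional fitting versus DMSO.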

[20] = ATG_TA_CIS: Attagene CIS-FACTORIAL HepG2 Assay for human TA Basal Promoter (AID 2282964); conditions: HepG2 Attagene CIS-factorial TA basal promoter reporter; actives raise or lower the signal
In short: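 Read-out: fluorescent reporter-transcript fragments resolved by capillary electrophoresis after RT-PCR and HpaI digestion. Source: HepG2 cells carrying transiently transfected multi-reporter cis constructs, treated 24 h. Endpoint fitted bidirectionally relative to DMSO.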

Measured: AC50

O=C(C(=O)c1ccccc1)c1ccccc1
inactive: [1] | [2] | [3] | [4] | [5] | [6] | [7] | [8] | [9] | [10] | [11]

Oc1ccc(Cl)cc1C1CCCC1
inactive: [13] | [4] | [14] | [6] | [15] | [7] | [9] | [11]
active: [12] 56.6 µM | [3] 53 µM | [8] 33.4 µM | [10] 12.9 µM | [16] 39.1 µM | [17] 3.12 µM

CCCCOC(=O)COc1ccc(Cl)cc1Cl
not listed: [11] | [14] | [15] | [16] | [20]
inactive: all other assays above

Cc1ccccc1S(=O)(=O)O
inactive: [1] | [13] | [2] | [5] | [6] | [15] | [8] | [10] | [16]

COC(=O)CCSCCC(=O)OC
not listed: [6] | [12] | [15] | [17] | [20]
inactive: all other assays above

CC(C)CC(=O)CC(C)C
inactive: [12] | [2] | [3] | [14] | [19] | [15] | [8] | [9] | [10]

O=C(O)c1ccccc1C(=O)O
not listed: [2] | [3] | [5] | [12] | [16] | [18]
inactive: all other assays above

CCCCCCCC#N
inactive: [12] | [13] | [2] | [3] | [20] | [5] | [6] | [9] | [10] | [11]

CCC(C)NC(N)=O (configuration not stated)
inactive: [1] | [2] | [3] | [4] | [14] | [20] | [19] | [15] | [7] | [9] | [10]

CCOc1ccc2c(c1)C(C)CC(C)(C)N2 (configuration not stated)
active: [17] 37.7 µM
not listed: [6] | [7] | [11] | [16] | [19] | [20]
inactive: all other assays above

N#CCN(CC#N)CCN(CC#N)CC#N
not listed: [1] | [3] | [10] | [11] | [13] | [14] | [16] | [19]
inactive: all other assays above

C=CC(C)(CCC=C(C)C)OC(=O)c1ccccc1 (configuration not stated)
not listed: [1] | [3] | [4] | [5] | [6] | [10] | [14] | [17]
inactive: all other assays above

COc1c2occc2cc2ccc(=O)oc12
inactive: [12] | [13] | [18] | [3] | [14] | [15] | [16] | [11]
active: [17] 100 µM

CCCC[N+]1(C)CCCC1
inactive: [1] | [12] | [18] | [3] | [14] | [20] | [19] | [15] | [8] | [10] | [16]

NC(N)=Nc1nc(CSCCC(N)=NS(N)(=O)=O)cs1
inactive: [12] | [13] | [18] | [3] | [14] | [15] | [7] | [10] | [16] | [17] | [11]
